Measurements taken from PubChem BioAssay.
Values joined by “and” are separate entries in the source; they are usually repeats but may differ in a detail not shown here. Identical values can stand only once. Active and inactive are the calls of the source.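 The calls were made as follows, unless noted: active = normalized viability below 100% at a tested concentration; inactive = the rest.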

Legend:
[1] = Wnt pathway potentiators raising nuclear beta-catenin – imaging, WNT3A-conditioned medium, mouse C2C12, NPC library, primary screen (AID 1117326; in the data active = nuclear beta-catenin stimulation mostly above about 4.2%, no sharp cut-off; inactive = mostly below about 10%); conditions: stronger effect = higher value
[2] = growth inhibition of GSK3B-pretreated HCT116 cells – cell-based, CellTiter-Glo, 0.2 to 20 µM (AID 1117336;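 active = compounds lowering colon cancer cell viability after pretreatment blocking the GSK3B kinase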); conditions: HCT116 viability after GSK3B inhibitor, at 20 µM, stronger effect = higher value
[3] = HCT116 colon cancer cell growth inhibition, primary screen, CellTiter-Glo luminescence, NPC library (AID 1117342;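 active = compounds that lower survival of HCT116 colon cancer cells in the luminescence readout, no numeric limit stated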); conditions: at 20 µM (top of the series)
[4] = reduced SW480 viability measured with CellTiter-Glo, NPC library, primary (AID 1117343;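 active = compounds that lower viability of the colon cancer cells in the luminescence readout, with no numeric limit stated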); conditions: CellTiter-Glo luminescence; at 20 µM (top of the series) unless noted
[5] = NPC library primary testing for decreased DLD-1 cell viability via CellTiter-Glo (AID 1117346;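 active = compounds that lower survival of DLD-1 colon cancer cells in the luminescence readout, no cutoff given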); conditions: DLD-1 viability, CellTiter-Glo luminescence; at 20 µM (top of the series)
[6] = viability loss with induced miR-34 in A549 – imaging, A549 dox-inducible miR-34, nuclei and caspase counts, primary screen (AID 1347080;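 active = compounds whose cell count with miR-34 switched on is under 0.7 times the count with it off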); conditions: A549 miR-34 inducible, Hoechst nuclei count, 48 h
[7] = MELAS cybrid and Rieske KO viability enhancers – cell-based, MELAS cybrids, Rieske KO mouse fibroblasts, CellTiter-Glo, primary screen (AID 1508586;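 active = mean z-score across replicates of 1.96 or higher in either the MELAS or the Rieske mutant cell line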;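 also: z relative to plate mean and SD of compound and empty wells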); conditions: low glucose
[8] = drug combination growth inhibition, ovarian cancer – cell-based, oncology-focused library, rucaparib conditional, profiling panel (AID 1508598); conditions: patient-derived ovarian cancer cells, CellTiter-Glo viability, 144 h, stronger effect = lower value
[9] = compounds altering viability of human ES cells (AID 493140; call rule not given here;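 also: cells exposed to compounds for four days before counting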); conditions: human embryonic stem cell survival screen; stronger effect = higher value
[10] = P. berghei load reduction in hepatocytes – cell-based, HepG2, luciferase luminescence, HepG2 viability, primary screen (AID 624349; in the data active = parasite load remaining mostly below about 12%, no sharp cut-off; inactive = mostly above about 10%;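 also: 100% = mean of DMSO negative control wells on the same plate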); conditions: P. berghei liver stage in HepG2, luciferase luminescence, concentration not given here; parasite load remaining: stronger effect = lower value; viability: measured here: HepG2 viability without parasites
[11] = stimulators of insulin release from INS-1E, primary screen, cell-based, 5 mM glucose, NPC library (AID 1117329;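 active = compound raises insulin release from rat beta cells at 5 mM glucose, no numeric limit stated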); conditions: rat INS-1E insulin secretion, at 10 µM, stronger effect = higher value
[12] = inhibition of endothelial tube formation, primary screen, imaging, VEGF stimulated, CD31 staining, tube area, NPC library (AID 1117340;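 active = compound that reduces growth-factor-driven endothelial tube area in a mixed cell culture, no cutoff stated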); conditions: VEGF-stimulated ADSC/ECFC co-culture, at 10 µM, stronger effect = higher value
[13] = GLP1 release stimulators, primary, NCI-H716, NPC library (AID 1117341;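 active = compound raises GLP1 secretion from the human gut endocrine cells, with no numeric limit stated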); conditions: NCI-H716 cells, at 10 µM, stronger effect = higher value
[14] = target: 6-phosphogluconate dehydrogenase, decarboxylating (Homo sapiens) (UniProt P52209); assay: inhibition of human phosphogluconate dehydrogenase – biochemical, recombinant enzyme, NADPH absorbance, primary screen (AID 1159550;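 active = at least 20% inhibition of 6-phosphogluconate dehydrogenase activity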); conditions: recombinant 6PGD, NADPH absorbance 341 nm; at 10 µM; stronger effect = higher value
[15] = modulation of C. elegans fzo-1 (AID 1259413; call rule not given here;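 also: fzo-1 mutant C. elegans worms in liquid wells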); conditions: C. elegans fzo-1 modulator screen, mean read-out; stronger effect = higher value
[16] = EMT-state selective cytotoxicity in co-culture – imaging, PC-3E GFP, TEM4-18 mCherry, primary screen (AID 1345086;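 active = compounds killing one labelled cell type while sparing the other, by normalised counts and ratio limits, not self-fluorescent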;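 as to all read-outs here: cells exposed to compound for 72 h before imaging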;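 as to red/green cell ratio (normalised): normalised mesenchymal count divided by normalised epithelial count so high means epithelial killing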); conditions: PC-3E GFP / TEM4-18 mCherry co-culture, imaging cell counts, at 1 µM; for red/green cell ratio (normalised): actives lie on both sides, counts scaled to control wells, 1 = unselective
[17] = target: NAD(+) hydrolase SARM1 (Homo sapiens) (UniProt Q6SZW1); assay: blocking NAD cleavage by SARM1 SAM-TIR – cell lysate, NAD-Glo luminescence (AID 1508614;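 active = compound whose remaining NAD level is above about 45 nM, limit read from the data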;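 also: higher remaining NAD means stronger inhibition of SARM1 NADase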); conditions: SAM-TIR HEK293T lysate NADase, at 1 µM, stronger effect = higher value
[18] = target: Mitogen-activated protein kinase 7 (Homo sapiens) (UniProt Q13164); assay: Gal4-ERK5 driven luciferase induction – cell-based, HTS, primary screen (AID 1508626;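 active = luciferase signal above three times the same-plate solvent-only control wells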;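 also: luciferase driven by Gal4-ERK5 fusion binding five Gal4 sites before minimal TATA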); conditions: HeLa Gal4-ERK5 transactivation, 18 h, at 5 µM, stronger effect = higher value
[19] = galactose survival enhancers in mitochondrial complex I cybrids – cell-based, galactose medium, ATP luminescence, primary screen (AID 1645843;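 active = z-score of at least 1.8 in each of two replicates, scored against plate mean and spread of sample wells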;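 also: positive z means more ATP and so rescue of galactose-driven cybrid death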); conditions: complex I mutant cybrid cells, 72 h, stronger effect = higher value
[20] = stronger effect = lower value, cell number ratio, induced over uninduced
[21] = measured here: relative caspase fold change +Dox/-Dox
[22] = measured here: total cells with miR-34 induction, stronger effect = lower value
[23] = measured here: total cells without miR-34 induction
[24] = MELAS cybrid survival, CellTiter-Glo 48 h, stronger effect = higher value
[25] = Rieske KO mouse fibroblast survival, CellTiter-Glo 72 h
[26] = measured here: epithelial PC-3E GFP cell survival
[27] = measured here: mesenchymal TEM4-18 mCherry cell survival

Sequence of Mitogen-activated protein kinase 7 (Homo sapiens) (Q13164 whole entry, looked up, the tested form may be a part): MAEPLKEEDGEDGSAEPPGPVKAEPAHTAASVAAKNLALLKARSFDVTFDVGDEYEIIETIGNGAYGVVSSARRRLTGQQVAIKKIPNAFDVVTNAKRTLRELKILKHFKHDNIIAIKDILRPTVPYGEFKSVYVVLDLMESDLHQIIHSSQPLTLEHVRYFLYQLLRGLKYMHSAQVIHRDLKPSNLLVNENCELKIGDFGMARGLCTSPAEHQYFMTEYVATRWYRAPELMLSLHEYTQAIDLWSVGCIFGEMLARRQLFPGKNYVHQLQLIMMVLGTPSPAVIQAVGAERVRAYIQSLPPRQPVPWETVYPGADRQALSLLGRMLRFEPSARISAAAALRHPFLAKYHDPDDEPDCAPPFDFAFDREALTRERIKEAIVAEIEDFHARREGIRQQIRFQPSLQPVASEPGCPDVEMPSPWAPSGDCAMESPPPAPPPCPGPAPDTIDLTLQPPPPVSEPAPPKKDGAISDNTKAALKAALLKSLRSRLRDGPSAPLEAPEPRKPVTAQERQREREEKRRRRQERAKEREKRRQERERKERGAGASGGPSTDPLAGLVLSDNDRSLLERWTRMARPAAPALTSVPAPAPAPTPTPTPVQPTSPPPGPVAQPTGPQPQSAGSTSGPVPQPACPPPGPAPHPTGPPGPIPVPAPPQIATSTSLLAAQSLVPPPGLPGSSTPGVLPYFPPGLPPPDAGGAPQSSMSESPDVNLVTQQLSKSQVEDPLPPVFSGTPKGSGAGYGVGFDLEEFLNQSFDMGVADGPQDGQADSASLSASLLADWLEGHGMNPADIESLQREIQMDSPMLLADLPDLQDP
Sequence of 6-phosphogluconate dehydrogenase, decarboxylating (Homo sapiens) (P52209 whole entry, looked up): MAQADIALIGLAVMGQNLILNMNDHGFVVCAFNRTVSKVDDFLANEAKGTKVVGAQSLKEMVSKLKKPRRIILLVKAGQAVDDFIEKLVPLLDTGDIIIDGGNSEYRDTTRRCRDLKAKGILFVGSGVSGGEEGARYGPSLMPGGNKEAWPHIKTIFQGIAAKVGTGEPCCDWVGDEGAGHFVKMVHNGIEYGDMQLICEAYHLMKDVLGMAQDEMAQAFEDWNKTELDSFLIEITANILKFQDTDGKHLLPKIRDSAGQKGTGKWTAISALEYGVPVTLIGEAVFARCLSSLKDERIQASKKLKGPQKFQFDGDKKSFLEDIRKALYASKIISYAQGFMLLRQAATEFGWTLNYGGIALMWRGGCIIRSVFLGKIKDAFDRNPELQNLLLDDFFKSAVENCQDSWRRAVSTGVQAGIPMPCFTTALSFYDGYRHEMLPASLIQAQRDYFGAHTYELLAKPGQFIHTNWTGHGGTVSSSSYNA
Sequence of NAD(+) hydrolase SARM1 (Homo sapiens) (Q6SZW1 whole entry, looked up, the tested form may be a part): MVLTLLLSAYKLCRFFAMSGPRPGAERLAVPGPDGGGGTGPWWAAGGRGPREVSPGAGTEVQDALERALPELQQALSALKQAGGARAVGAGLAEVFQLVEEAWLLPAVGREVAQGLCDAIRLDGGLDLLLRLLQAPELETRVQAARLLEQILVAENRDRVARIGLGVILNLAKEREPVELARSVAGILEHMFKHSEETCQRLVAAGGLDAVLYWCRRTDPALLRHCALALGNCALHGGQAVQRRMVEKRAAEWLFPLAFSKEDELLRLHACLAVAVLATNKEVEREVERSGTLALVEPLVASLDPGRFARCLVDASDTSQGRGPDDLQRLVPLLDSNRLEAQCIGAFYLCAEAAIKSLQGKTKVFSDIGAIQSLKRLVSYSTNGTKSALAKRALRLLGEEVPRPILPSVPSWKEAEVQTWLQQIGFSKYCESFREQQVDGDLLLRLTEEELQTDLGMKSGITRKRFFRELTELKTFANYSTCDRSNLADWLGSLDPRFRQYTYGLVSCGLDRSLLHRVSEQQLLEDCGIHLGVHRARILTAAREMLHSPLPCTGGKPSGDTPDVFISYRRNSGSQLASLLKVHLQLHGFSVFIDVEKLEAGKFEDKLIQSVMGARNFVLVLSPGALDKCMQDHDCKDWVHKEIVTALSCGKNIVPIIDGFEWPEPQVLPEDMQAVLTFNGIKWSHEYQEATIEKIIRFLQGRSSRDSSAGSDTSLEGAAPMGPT

CC(C)CCCC(C)NCCC(C)C (stereo not given)
2.7%: nuclear beta-catenin stimulation ([1]; stimulation, at 2 µM)
inactive: nuclear beta-catenin stimulation ([1]; at 10 µM) -1.6% | viability decrease [2] -5.2% | inhibition of viability [3] -0.4% | viability decrease (inhibition) [4] -8.8% | viability decrease (inhibition) [5] 1.8%

Cc1ccc(-n2nc(C(C)(C)C)cc2NC(=O)Nc2ccc(OCCN3CCOCC3)c3ccccc23)cc1
7%: nuclear beta-catenin stimulation ([1]; stimulation, at 2 µM)
inactive: nuclear beta-catenin stimulation ([1]; at 10 µM) 13.4% | viability decrease (inhibition) [5] 31% | fold change [6, 20] 0.925 | z-score [7, 24] -0.536 | viability ([8]; at 0.000305 µM, OCI-C5x cells, with rucaparib 10 µM, 100% = cells with rucaparib alone) 105% | viability ([8]; at 0.000305 µM, OCI-C5x cells, without rucaparib) 123% | viability ([8]; at 0.000305 µM, OCI-P5x cells, with rucaparib 20 µM, 100% = cells with rucaparib alone) 112% | viability ([8]; at 0.000305 µM, OCI-P5x cells, without rucaparib) 115% | viability ([8]; at 0.00122 µM, OCI-C5x cells, without rucaparib) 113% | viability ([8]; at 0.00122 µM, OCI-P5x cells, without rucaparib) 104% | viability ([8]; at 0.00488 µM, OCI-C5x cells, with rucaparib 10 µM, 100% = cells with rucaparib alone) 106% | viability ([8]; at 0.00488 µM, OCI-C5x cells, without rucaparib) 116% | viability ([8]; at 0.00488 µM, OCI-P5x cells, without rucaparib) 111% | viability ([8]; at 0.0195 µM, OCI-C5x cells, with rucaparib 10 µM, 100% = cells with rucaparib alone) 105% | viability ([8]; at 0.0195 µM, OCI-C5x cells, without rucaparib) 120% | viability ([8]; at 0.0195 µM, OCI-P5x cells, with rucaparib 20 µM, 100% = cells with rucaparib alone) 101% | viability ([8]; at 0.0195 µM, OCI-P5x cells, without rucaparib) 108% | viability ([8]; at 0.0781 µM, OCI-C5x cells, with rucaparib 10 µM, 100% = cells with rucaparib alone) 100% | viability ([8]; at 0.0781 µM, OCI-C5x cells, without rucaparib) 107% | viability ([8]; at 0.0781 µM, OCI-P5x cells, with rucaparib 20 µM, 100% = cells with rucaparib alone) 108% | viability ([8]; at 0.0781 µM, OCI-P5x cells, without rucaparib) 109% | viability ([8]; at 0.313 µM, OCI-C5x cells, with rucaparib 10 µM, 100% = cells with rucaparib alone) 107% | viability ([8]; at 0.313 µM, OCI-C5x cells, without rucaparib) 114% | viability ([8]; at 0.313 µM, OCI-P5x cells, without rucaparib) 101% | viability ([8]; at 1.25 µM, OCI-C5x cells, with rucaparib 10 µM, 100% = cells with rucaparib alone) 107% | viability ([8]; at 1.25 µM, OCI-C5x cells, without rucaparib) 115% | viability ([8]; at 5 µM, OCI-C5x cells, with rucaparib 10 µM, 100% = cells with rucaparib alone) 117% | viability ([8]; at 5 µM, OCI-C5x cells, without rucaparib) 144%
8380: cell count [6, 23]
active: viability decrease [2] 73% | inhibition of viability [3] 66.5% | viability decrease (inhibition) [4] 64.1% | viability ([8]; at 0.00122 µM, OCI-C5x cells, with rucaparib 10 µM, 100% = cells with rucaparib alone) 97.2% | viability ([8]; at 0.00122 µM, OCI-P5x cells, with rucaparib 20 µM, 100% = cells with rucaparib alone) 97.9% | viability ([8]; at 0.00488 µM, OCI-P5x cells, with rucaparib 20 µM, 100% = cells with rucaparib alone) 91.6% | viability ([8]; at 0.313 µM, OCI-P5x cells, with rucaparib 20 µM, 100% = cells with rucaparib alone) 97.2% | viability ([8]; at 1.25 µM, OCI-P5x cells, with rucaparib 20 µM, 100% = cells with rucaparib alone) 96.1% | viability ([8]; at 1.25 µM, OCI-P5x cells, without rucaparib) 95.3% | viability ([8]; at 5 µM, OCI-P5x cells, with rucaparib 20 µM, 100% = cells with rucaparib alone) 96.1% | viability ([8]; at 5 µM, OCI-P5x cells, without rucaparib) 94.8%
-0.851: z-score [7, 25]
0.866: fold change [6, 21]
7750: cell count [6, 22]

COc1ccc2c(c1)C(=O)N(CCc1ccc(S(=O)(=O)NC(=O)NC3CCCCC3)cc1)C(=O)C2(C)C
-0.221 and -0.0621: z-score [7, 25]
active: viability decrease [2] 87.4% | inhibition of viability [3] 68% | viability decrease (inhibition) [4] 87.1% | viability decrease (inhibition) [5] 94%
79.4%: viability [10]
9360 and 9160: cell count [6, 23]
10.6%: nuclear beta-catenin stimulation ([1]; stimulation, at 2 µM)
inactive: survival [9] 22.9 | parasite load remaining [10] 128% | nuclear beta-catenin stimulation ([1]; at 10 µM) 0.7% | fold change [6, 20] 0.971 and 0.893 | z-score [7, 24] -0.157 and 0.277
0.765 and 0.69: fold change [6, 21]
9100 and 8180: cell count [6, 22]

C[C@@H](c1ncncc1F)C(O)(Cn1cncn1)c1ccc(F)cc1F (stereo not given in full)
inactive: insulin secretion stimulation [11] 3.8% | viability decrease [2] -3.3% | tube area decrease [12] -5.2% | GLP1 secretion stimulation [13] -0.7% | inhibition of viability [3] 11.9% | viability decrease (inhibition) [4] 4.6% | viability decrease (inhibition) [5] -4.3%

COc1cc(Cc2cnc(N)nc2N)cc(OC)c1OC
1.02: normalised cell number [16, 27]
inactive: survival [9] 17.1 | insulin secretion stimulation [11] -1.7% | viability decrease [2] -3% | tube area decrease [12] 2% | GLP1 secretion stimulation [13] 4.6% | inhibition of viability [3] 28.8% | viability decrease (inhibition) [4] 39.7% | viability decrease (inhibition) [5] 9.15% | inhibition [14] -0.293% | mean signal [15] 243 | red/green cell ratio (normalised) [16] 1.12 | z-score [7, 24] -0.0749 and 0.787 and 0.308 | remaining NAD [17] 10 nM | luciferase signal [18] 48 AU | z-score [19] 0.49 and 0.045 and 0.71
0.91: normalised cell number [16, 26]
-0.219 and -0.384 and -0.669: z-score [7, 25]

CO[C@]1(NC(=O)CSC(F)F)C(=O)N2C(C(=O)O)=C(CSc3nnnn3CCO)CO[C@H]21
inactive: insulin secretion stimulation [11] 0.75% | viability decrease [2] 11.4% | tube area decrease [12] 7.5% | GLP1 secretion stimulation [13] 4% | inhibition of viability [3] -0.4% | viability decrease (inhibition) [4] -2.1% | viability decrease (inhibition) [5] -3.6%

CC(C)NCC(O)COc1cccc2[nH]ccc12 (stereo not given)
1.17: normalised cell number [16, 27]
inactive: survival [9] 5.75 | insulin secretion stimulation [11] 0.3% | viability decrease [2] 17.5% | tube area decrease [12] 0% | GLP1 secretion stimulation [13] 1.4% | inhibition of viability [3] -13.4% | viability decrease (inhibition) [4] -0.7% | viability decrease (inhibition) [5] -7.1% | inhibition [14] 11.4% | mean signal [15] 248 | red/green cell ratio (normalised) [16] 1.41 | z-score [7, 24] -0.583 and -0.452 | remaining NAD [17] 10 nM | luciferase signal [18] 84 AU
-0.0517 and -0.221: z-score [7, 25]
0.83: normalised cell number [16, 26]

O=C(O)CCc1nc(-c2ccccc2)c(-c2ccccc2)o1
1.14: normalised cell number [16, 26]
inactive: survival [9] 5.67 | insulin secretion stimulation [11] 1.3% | viability decrease [2] -61.8% | tube area decrease [12] -17.6% | GLP1 secretion stimulation [13] 2.2% | inhibition of viability [3] 9.15% | viability decrease (inhibition) [4] 8.7% | viability decrease (inhibition) [5] -5.7% | inhibition [14] -3.27% | mean signal [15] 247 | red/green cell ratio (normalised) [16] 1.03 | z-score [7, 24] -0.226 and -0.656 | remaining NAD [17] 10 nM | luciferase signal [18] 44 AU | z-score [19] 0.9 and 1.19
1.18: normalised cell number [16, 27]
-0.145 and -0.466: z-score [7, 25]

Cc1cc(NS(=O)(=O)c2ccc(N)cc2)no1
1.05: normalised cell number [16, 26]
1.32: normalised cell number [16, 27]
-0.35 and -0.048: z-score [7, 25]
inactive: survival [9] 30.6 | insulin secretion stimulation [11] -2.1% | viability decrease [2] 1.7% | tube area decrease [12] 1.9% | GLP1 secretion stimulation [13] 1.9% | inhibition of viability [3] -6.5% | viability decrease (inhibition) [4] -7.9% | viability decrease (inhibition) [5] 3.95% | inhibition [14] 11.1% | mean signal [15] 252 | red/green cell ratio (normalised) [16] 1.25 | z-score [7, 24] -0.296 and -0.181 | remaining NAD [17] 10 nM | luciferase signal [18] 64 AU | z-score [19] 0.255
